# This excerpt belongs to a sample that is enriched for hits.
# CHX counter = affects cycloheximide protein synthesis inhibition readout, counter-screen; AID 2314; cell reporter, cycloheximide protein synthesis inhibition counterscreen; 300,000 tested, 12% active; max response, %; in the data active = max response mostly above about 13%, no sharp cut-off; inactive = mostly below about 14%; note: read at 38.3 µM for the half of the compounds with a filed dose; 0% is about no effect
# Sm TGR inh = blocks Schistosoma mansoni thioredoxin glutathione reductase. Q962Y6. purified TGR, DTNB reduction, TNB absorbance 405 nm. Potency, µM (doses to about 114 µM), for inactives: at the top dose activity change, negative = inhibition, usual class: inhibitors. 360,000 tested, 3% active; note: potency is the fitted concentration of half-maximal effect; % is set by controls: 0 for no effect and ±100 for the full control effect; nearly all actives have a fitted effect of over 60% in size
#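 TGR 20 nM + NADPH 100 uM (dispensed conc.), cpd preinc 15 min RT; start with NADPH (500 uM addition) then DTNB (15 mM addition). Kinetic TNB absorbance, 405 nm filter. Four-parameter Hill fit across titration.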
# FBPA Giardia inh = inhibitors of Giardia lamblia fructose-1,6-bisphosphate aldolase; purified Giardia FBPA; AID 2451; 290,000 tested, 0.71% active; Potency, µM (highest dose often 59.6 µM), for the others: top-dose activity, negative = inhibition, most hits filed as inhibitors; note: potency is the fitted concentration of half-maximal effect; % is set by controls: 0 for no effect and ±100 for the full control effect; nearly all actives have a fitted effect of over 55% in size
#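 Giardia FBPA (40 nM reagent) was preincubated 10 min at RT with compound (up to 57.5 uM final), then substrate plus GAPDH/TPI/NAD/arsenate coupling system with diaphorase/resazurin was added; resorufin fluorescence (525/598 nm) was read after 20 min.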
# LmPK inh = inhibitors of Leishmania mexicana pyruvate kinase. 290,000 tested, 0.37% active. purified LmPK, Kinase-Glo ATP luminescence, 1 h. Potency, µM (doses to about 57.5 µM), without a hit: at the top dose activity change, negative = inhibition, most hits filed as inhibitors. Q27686; note: potency is the fitted concentration of half-maximal effect; % is set by controls: 0 for no effect and ±100 for the full control effect
# Target sequence (Q27686 whole entry, looked up): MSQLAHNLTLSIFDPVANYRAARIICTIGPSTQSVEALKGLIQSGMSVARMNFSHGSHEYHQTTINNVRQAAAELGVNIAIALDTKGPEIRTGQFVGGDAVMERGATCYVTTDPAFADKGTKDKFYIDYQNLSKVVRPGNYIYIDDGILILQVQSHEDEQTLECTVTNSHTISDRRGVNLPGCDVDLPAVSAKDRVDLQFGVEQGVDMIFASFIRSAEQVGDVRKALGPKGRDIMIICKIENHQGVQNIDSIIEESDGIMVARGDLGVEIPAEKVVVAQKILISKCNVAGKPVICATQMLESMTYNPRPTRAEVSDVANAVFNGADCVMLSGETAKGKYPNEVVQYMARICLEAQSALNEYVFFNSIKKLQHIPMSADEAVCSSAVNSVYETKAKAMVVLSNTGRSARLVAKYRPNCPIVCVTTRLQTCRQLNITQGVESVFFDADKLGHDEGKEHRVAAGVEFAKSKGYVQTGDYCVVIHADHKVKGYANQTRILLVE
#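 qHTS format; LmPK 0.1 nM; substrates PEP 0.5 mM and ADP 0.1 mM. One-hour room-temperature incubation, then coupled luciferase luminescence; 0.5 nM enzyme wells mark activation.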
# Shiga inhibitor = inhibitors of Shiga toxin in Vero cells. Vero cells, Shiga toxin protein synthesis inhibition reporter. inhibition, % at 38.7 µM. 290,000 tested, 9.2% active. AID 2315; in the data active = inhibition mostly above about 28%, no sharp cut-off; inactive = mostly below about 43%; note: 0% is about no effect
# TbPYK inhibitor = inhibitors of Trypanosoma brucei pyruvate kinase. TbPYK enzyme, Kinase-Glo Plus ATP luminescence, 45 min. Potency, µM (series often up to 76.8 µM), without a hit: at the top dose activity, negative = inhibition, hits mostly inhibitors. 410,000 tested, 0.12% active; note: potency is the fitted concentration of half-maximal effect; % is set by controls: 0 for no effect and ±100 for the full control effect; nearly all actives have a fitted effect of over 50% in size
#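 Luminescent Kinase-Glo Plus end-point after 45 min room-temperature reaction of T. brucei pyruvate kinase started with 130 uM ADP (final). Buffer TEA 50 mM pH 7.2 with KCl, MgCl2, BSA, Tween-20; titration-based qHTS with fitted concentration-effect curves.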
# * = called active by the depositor; u = inconclusive; x = no result given; + = active, no number; [ ] = dose if it differs, or a comment. Unless noted, calls come from the whole dose curve; as a rule, active = well fitted curve in the direction sought with a large enough effect; inconclusive = small, poorly fitted or top-dose-only effect, or another doubt; inactive = no such curve, though single readings can be large; an effect the other way counts as inactive or inconclusive.
SMILES,CHX counter,Sm TGR inh,FBPA Giardia inh,LmPK inh,Shiga inhibitor,TbPYK inhibitor
Cc1ccc(CNC(=O)C2CCCN(S(=O)(=O)c3ccc4c(c3)oc(=O)n4C)C2)cc1 (centres undefined),x,9%,x,x,x,10%
Cc1nc(NCCCN2CCOCC2)c2cnn(-c3ccccc3)c2n1,x,x,x,x,x,3%
CCOC(=O)c1cc2c(=O)n3ccccc3nc2n(Cc2ccco2)c1=NC(=O)c1ccccc1OCC,-2,u,-5%,12%[11.5 µM],1,3%
O=S1(=O)C=C(Sc2nnc(-c3ccccc3)o2)c2ccccc21,-5,0.5µM*,-4%,0%,4,u
Cc1cc(N2CCOCC2)nc2ccc(NC(=O)CCC(=O)N3CCN(c4cccc(C(F)(F)F)c4)CC3)cc12,28*,-10%,-1%,1%,67*,-9%
COc1ccc(C(=O)NC(=S)NNC(=O)c2ccc(O)cc2)cc1[N+](=O)[O-],39*,14%,18%,4%,86*,3%
COc1ccc(N(CCC#N)C(=O)/C(C#N)=C\c2cccs2)cc1,20*,10%,-1%,4%,41,-3%
Cn1c(SCc2ccc(C#N)cc2Cl)nc2ccccc21,40*,3%,-25%,-28%,125,-5%
CC1C/C(=N/Nc2nc3ccccc3[nH]2)CC(C)(C)C1 (centres undefined),33*,-30%,-1%,-1%,69*,-3%
O=C(NCCCN1CCCC1=O)Nc1ccccc1Cl,7,0%,x,-1%,20,3%
Cc1ccc(C(=O)/C=C\Nc2ccc(C)c(C)c2)cc1,100*,-5%,18%,-2%,109*,-3%
COc1cc(OC)c(OC)cc1CN1CCc2nc(N3CCN(C)CC3)ncc2C1,x,40µM*,x,x,x,-5%
COc1ccc(C(=O)/C=C/Nc2cccc(C)n2)cc1OC,65*,-13%,-13%,-10%,+,0%
OC[C@@H](O)[C@@H](O)CCc1ccccc1,x,x,1%,x,x,x
O=C(/C=C/c1cccs1)Nc1cccc(NC(=O)/C=C/c2cccs2)n1,40*,-8%,-14%,-12%,90*,4%
COc1cccc(C(=O)Nc2ccccc2F)c1,30*,x,-3%,-29%,98*,-3%
c1ccc(CCCCc2ccccn2)cc1,x,x,x,x,x,1%
CC(C)C[C@@H](CC(=O)N[C@@H](CCC(=O)O)CC(=O)O)NC(=O)[C@@H]1CCCC[C@H]1NC(=O)C[C@H](CCCN)NC(=O)C[C@H](Cc1ccccc1)NC(=O)[C@@H]1CNCC[C@H]1N,x,x,-8%,x,x,x
COC(=O)c1oc2ccc(OC)cc2c1N,28*,-19%,1%,-9%,63*,4%
C=CCOC(=O)C(C#N)c1nc2ccccc2nc1N1CCN(c2ccccc2OC)CC1 (centres undefined),-2,-2%,-13%,2%,3,-4%
O=C(Nc1ccccn1)c1ccc([N+](=O)[O-])o1,33*,-26%,-8%,-15%,65*,-5%
COc1ccc(CNC(=O)C/C(C)=N/NC(=O)c2ccc(OC)cc2OC)cc1,14,-18%,5%,6%,47*,5%
CCCC/C=C/[C@H](c1ccccc1)[C@H](CO)Cc1ccccc1,5,x,-3%,x,40,x
Cc1ccc(S(=O)(=O)N2Cc3ccccc3CC2C(=O)Nc2ccc3c(c2)OCO3)cc1 (centres undefined),30*,2%,-13%,8%,60*,-1%
COc1ccc2nc(NC(=O)c3cnccn3)sc2c1,31*,-3%,6%,u,119*,-16%
SMILES,CHX counter,Sm TGR inh,FBPA Giardia inh,LmPK inh,Shiga inhibitor,TbPYK inhibitor
CC(C)CC(=O)Nc1ccc2c(c1)nc(CCN1CCOCC1)n2C,-2,12%,-5%,-1%,19,0%
CC1=CC(=O)C=CC1=Nc1ccc(N(C)C)cc1,x,x,x,x,x,35µM*
O=C(/C=C/c1cccnc1)c1ccc([N+](=O)[O-])cc1,-4,8.9µM*,u,3%,-7,4%
COc1cc(C=C2C(=O)c3ccccc3C2=O)ccc1O,28*,-5%,-9%,u,78*,u
COC(=O)c1ccccc1NC(=O)COc1ccccc1,4,0%[11.4 µM],2%,2%,15,2%
CSc1ccccc1-c1nnc(-c2ccccc2)o1,59*,-15%,-8%,-23%,95*,1%
COc1ccc(NC(=O)COC(=O)/C=C/C(=O)OCC(=O)Nc2ccc(OC)c(Cl)c2)cc1Cl,6,u,0%,1%,10,-17%
O=C(Nc1ccc(F)cc1C(F)(F)F)C1CCN(c2ncccn2)CC1,x,-3%,x,x,x,-6%
CCC(C)(C)n1nnnc1C(C(C)C)N(CCN1CCOCC1)Cc1cc2cccc(C)c2[nH]c1=O (centres undefined),-6,-20%,-13%,6%,-5,1%
O=C(c1cc(-c2ccc(F)cc2)on1)N1CCCc2ccccc21,46*,3%,-1%,1%,64*,-15%
CCc1nc(SCc2ccc([N+](=O)[O-])cc2)n[nH]1,36*,2%,-17%,0%,76*,-6%
CC1(C)Cc2c(sc3c2c2ncnn2c2nnc(SCC(=O)NCc4ccco4)n32)CO1,-4,-2%[11.4 µM],3%,14%,-24,2%
CC(=O)Oc1ccc(C2(c3ccc(OC(C)=O)cc3)Oc3ccccc3NC2=O)cc1,x,x,x,x,x,-5%
Cc1ccc(C(=O)N/N=C/c2ccoc2)cc1C,41*,-7%,-4%,1%,63*,-8%
CC1CCCN(C(=O)c2ccc3c(c2)OCO3)C1 (centres undefined),4,3%,7%,2%,22,3%
O=C(COC(=O)CNS(=O)(=O)c1ccc(F)c(F)c1F)NCCc1ccccc1,46*,0%,x,-7%,49*,0%
CCCn1c(SCc2nc3ccccc3s2)n[nH]c1=O,53*,-8%,-14%,-7%,90*,0%
CC1CC(C)CN(C(=O)C2CCN(S(=O)(=O)c3cccs3)CC2)C1 (centres undefined),-4,-7%,5%,-3%,-7,-1%
Cc1cc(S(=O)(=O)N2CCCOC2CNC(=O)C(=O)NCc2cccs2)ccc1F (centres undefined),-3,-2%,x,1%,-16,1%
O=C(/C=C/c1ccco1)NC(=S)Nc1ccccc1,42*,u,u,5%,x,-8%
CCCCN(CCCC)C(=S)N/N=C/c1c(C)[nH]n(-c2ccccc2)c1=O,1,9%,u,-10%,-9,2%
CCCC1=Nc2cc(C(=O)NC3CCCCC3)ccc2Sc2ccc(C)cc21,x,1%,x,x,x,6%
Cc1nn(C)cc1C(C)NC(=O)c1cc(COc2ccc(F)c(F)c2)on1 (centres undefined),33*,14%,-1%,0%,18,0%
CCOC(=O)c1c(NC(=O)/C=C/c2ccccc2)sc2c1CCCC2,x,0%,x,x,x,-9%

# Bioassay records from PubChem BioAssay.
